Test results taken from PubChem BioAssay AID624330 (Southern Research Specialized Biocontainment Screening …, 2012).
Screen size: about 340,000 compounds; about 2,100 (0.62%) were called active.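 How the source made its calls: active means first-screen hits whose inhibition reached a set limit at any dose in the follow-up dose series; inconclusive means inhibition above the set first-screen limit but never retested; inactive means the rest.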 A selection follows. Results with a measured potency or affinity are listed apart.

biological target: Rac GTPase-activating protein 1 (Homo sapiens) (UniProt Q9H0H5); assay: blockers of MgcRacGAP-driven Rac1 GTP hydrolysis – biochemical, ADP Hunter fluorescence, primary and confirmatory, confirmation (AID 624330); details: MgcRacGAP-stimulated Rac1 GTP hydrolysis, at 30 µM, hits give high values, GST-tagged Rac1 F28L mutant substrate;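 further: fluorescence reports GDP produced by GAP-driven GTP hydrolysis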
Sequence (Q9H0H5 whole entry, looked up): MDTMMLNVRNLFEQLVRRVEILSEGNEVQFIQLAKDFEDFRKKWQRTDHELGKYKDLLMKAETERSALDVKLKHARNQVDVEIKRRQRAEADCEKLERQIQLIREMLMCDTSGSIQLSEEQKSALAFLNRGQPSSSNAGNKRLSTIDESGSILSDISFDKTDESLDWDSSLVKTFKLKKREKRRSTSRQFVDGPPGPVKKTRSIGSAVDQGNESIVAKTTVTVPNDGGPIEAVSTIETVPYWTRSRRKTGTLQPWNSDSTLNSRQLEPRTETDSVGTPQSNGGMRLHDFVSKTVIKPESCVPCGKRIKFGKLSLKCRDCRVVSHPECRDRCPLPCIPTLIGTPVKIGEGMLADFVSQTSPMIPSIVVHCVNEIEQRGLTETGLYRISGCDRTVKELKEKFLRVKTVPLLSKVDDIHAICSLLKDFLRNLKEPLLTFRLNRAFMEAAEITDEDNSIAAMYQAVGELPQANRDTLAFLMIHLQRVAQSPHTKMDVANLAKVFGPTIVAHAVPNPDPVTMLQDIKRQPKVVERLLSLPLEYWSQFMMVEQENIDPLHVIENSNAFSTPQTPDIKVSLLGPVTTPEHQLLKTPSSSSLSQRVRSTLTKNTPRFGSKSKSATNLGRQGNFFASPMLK

inhibition, inactive:
COc1ccc(CCNC(=O)C(C)SCC(=O)Nc2ccc(F)cc2)cc1 (configuration not stated) 6.87%, Cc1cc([N+](=O)[O-])nn1CC(=O)Nc1nc2ccccc2s1 6.23%, COc1cccc(C(=O)N/N=C(\C)c2ccc(NC(=O)Cc3ccccc3)cc2)c1OC 10.3%, COc1cc(C(=O)O)ccc1O 9.79%, COc1ccccc1C(=O)N/N=C(\C)c1ccc(NC(=O)Cc2ccccc2)cc1 7.02%, COc1ccccc1OCC(=O)N/N=C(\C)c1ccc2ccccc2c1 5.4%, COc1ccc(/C(C)=N/NC(=O)Cc2c(C)nc(C)[nH]c2=O)cc1 -5.47%, COc1ccc(/C(C)=N/NC(=O)c2ccncc2)cc1[N+](=O)[O-] 3.87%, COc1ccc(/C(C)=N/NC(=O)c2ccncc2)cc1 4.26%, C/C(=N\NC(=O)C(O)(c1ccccc1)c1ccccc1)c1ccc(NC(=O)CCCC(=O)O)cc1 7.64%, Cc1ccccc1N1CCN(C2=NC(=O)/C(=C/c3cn[nH]c3-c3ccccc3)S2)CC1 -0.05%, CC(=O)N1c2ccc(S(=O)(=O)N3CCCCC3)cc2CC1C(=O)NCc1ccc(N(C)C)cc1 (configuration not stated) 3.76%, Fc1ccc(CNC(=S)NCc2ccc(F)cc2)cc1 -6.74%, CCNC(=S)N(Cc1cccs1)Cc1cc2cc(OCC)ccc2[nH]c1=O 9.83%, COc1ccc(OCCOCCOc2ccc(C)cc2[N+](=O)[O-])cc1 4.97%, Cc1cnc(C(=O)OC(C(=O)c2c[nH]c3ccccc23)c2ccccc2)cn1 (configuration not stated) 10%, C=C1/C=C(\C)C(C)(O)CC(O)CC(=O)C(O)C(O)C(C)CC(C)OC(=O)/C(C)=C/CC/C=C/C(OC)C(O)CC(C)C1 (configuration not stated) 9.68%, COc1cc(CN2CCCC(CO)(Cc3ccccc3C)C2)cc2c1OCO2 (configuration not stated) 1.83%, O=C(Nc1cc(Br)ccc1O)c1cc(-c2ccco2)on1 8.94%, Clc1cccc(OCCN2CCOCC2)c1 10.7%, Brc1ccc(OCCN2CCOCC2)cc1 28.6%, Brc1ccc(OCCOCCN2CCOCC2)cc1 4.13%, Brc1cccc(OCCN2CCCCC2)c1 17.4%, COc1ccccc1OCC(=O)N1CC2(C)CC1CC(C)(C)C2 (configuration not stated) 8.14%, COc1cc(/C=C/C(=O)OCC(=O)N2CCCc3ccccc32)ccc1OCC#N 6.56%, COc1ccccc1C(=O)OCC(=O)N1CCC(Cc2ccccc2)CC1 6.97%, COc1ccc(/C=N/OCC(=O)N2CC3(C)CC2CC(C)(C)C3)cc1OC (configuration not stated) 4.24%, CCOC(=O)/C=C/C(=O)OCC(=O)N1CCN(C(=O)c2ccco2)CC1 8.47%, COc1cccc(OC)c1C(=O)OCC(=O)N1CCC(Cc2ccccc2)CC1 -0.57%, O=C(/C=C/c1cccc([N+](=O)[O-])c1)OCC(=O)N1CCN(C(=O)c2ccco2)CC1 4.32%, COc1cc(/C=C/C(=O)OCC(=O)N2CCCc3ccccc32)ccc1OC(F)F 1.81%, Cc1ccc(-c2ccc(=O)n(CC(=O)NCCN(CC(C)C)CC(C)C)n2)cc1 8.51%, O=C1C(CO)C(CO)C(CO)C1CO (configuration not stated) -2.59%, CNCCCc1[nH]nc(N)c1C#N 9.11%, CCN(CC(=O)Nc1c(F)cccc1F)C(=O)c1cn2ccccc2n1 2.69%, Cc1ccn2cc(CCNC(=O)c3ccc(Br)o3)nc2c1 13.4%, O=S(=O)(CCc1nc2ccccc2s1)c1ccc2ccccc2c1 18.8%, CCN(CC)S(=O)(=O)c1ccc(NN)nc1 -5.75%, COc1cc(/C=C/C(=O)OCC(=O)N2CCN(S(=O)(=O)c3ccc(C)cc3C)CC2)ccc1OC(F)F 5.89%, COc1cc(/C=C/C(=O)OCC(=O)N2CCCC2)cc(OC)c1OC 4.39%, COc1ccc(/C=C/C(=O)OCC(=O)N2CCN(S(=O)(=O)c3ccc(C)cc3C)CC2)cc1OC -0.78%, COc1ccc(/C=C/C(=O)OCC(=O)N2CCCCCC2)cc1OC 0.54%, COc1cc(C(=O)O)nc(OC)n1 0.97%, CCOC(=O)c1nn(-c2ccc(Cl)cc2)c(=O)c(C#N)c1C 5.44%, O=C(O)CNC(=O)c1ccc(Oc2c(F)c(F)c(Oc3ccc(C(=O)NCC(=O)O)cc3)c(F)c2F)cc1 -1.5%, O=S(=O)(O)c1nnc2sc3ccccc3n12 7.48%, N#CCSc1nnc2sc3ccccc3n12 5.4%, O=S(=O)(Cc1ccccc1)N1CCN(Cc2ccc3c(c2)OCO3)CC1 4.33%, Cc1cccc(NC(=O)C2C3C=CC(C4CC34)C2C(=O)O)c1 (configuration not stated) 10%, Cc1nc2ncnn2c(C)c1Cc1cccc(C(F)(F)F)c1 5.74%, CC1Cc2ccccc2N1C(=O)CNc1ccccc1N1CCCCC1 (configuration not stated) -0.46%, CCCCNC(=O)N1c2ccccc2CC1C (configuration not stated) 1.84%, Cc1cc(N2C(=O)C(O)=C(C(=O)c3cc4ccccc4o3)C2c2ccc(Cl)cc2)no1 (configuration not stated) -5.51%, O=[N+]([O-])c1ccccc1NS(=O)(=O)c1ccccc1 0.32%, Cc1ccc2[nH]ccc(=O)c2c1 10.1%, O=c1cc[nH]c2c1ccc1c(=O)cc[nH]c12 10.4%, CC1CCC2(CC1)NC(=O)N(CC(=O)N1CC(C)CC(C)C1)C2=O (configuration not stated) 3.96%, CCc1ccc2c(c1)C(c1ccc([N+](=O)[O-])cc1)=NNC(c1ccc(C)cc1)=N2 11%, Cc1ccc(/C=N/Nc2ccc(F)cc2)s1 8.64%, Cc1ccc(/C=N/Nc2cccc(C(=O)O)c2)s1 27.8%, CSc1ccc(/C=N/Nc2ccc(Cl)c(C(=O)O)c2)cc1 5.85%, O=C(O)c1cc(N/N=C/c2ccncc2)ccc1Cl -1.57%, CC1=NN(c2ccc(Cl)c(C(=O)O)c2)C(=O)C1 14.9%, CC1=NN(c2ccc(C(=O)OC(C)C)cc2)C(=O)/C1=C\C=C\c1ccco1 3.71%, CCOC(=O)c1ccc(N2N=C(C)/C(=C/C=C/c3ccco3)C2=O)cc1 3.99%, O=C1NN(c2ccc(F)cc2)C(=O)/C1=C\C=C\c1ccco1 8.7%, O=C(C1=C(O)C(=O)N(CCN2CCOCC2)C1c1cccc(Br)c1)c1cc2ccccc2o1 (configuration not stated) 4.64%, C=CCC[C@@H](Cc1ccc(F)cc1)C(=O)OC[C@@H](Cc1c[nH]c2ccccc12)NC(=O)[C@@H](CC=C)CC(=O)N[C@H](CO)Cc1ccccc1 11.1%, CCN(CC)C1CCN(C(=O)c2cc(COc3cccc4cccnc34)on2)C1 (configuration not stated) -5.07%, COC(=O)C(NC(C)=O)(Nc1ccc(C)cn1)C(F)(F)F (configuration not stated) -9.84%, O=[N+]([O-])c1ccccc1CN1CCN(Cc2ccccn2)CC1 28.6%, COc1cc(CN2CCC(C(=O)NC(C)(C)C)CC2)ccc1OCc1ccccc1 29.2%, CCOC(=O)c1cc(CC)sc1NC(=O)Cc1ccsc1 14.6%, C#Cc1ccc(CN2CCN(CCc3ccccc3)C(CCO)C2)cc1 (configuration not stated) 5.19%, Cc1c(C)c2ccc(OCC(=O)NC3CCN(Cc4ccccc4)CC3)cc2oc1=O 4.93%, C[C@@H]1CCCCO[C@H](CN(C)C(=O)Nc2ccc(F)cc2)[C@@H](C)CN([C@H](C)CO)C(=O)c2cc(NC(=O)c3ccccc3)ccc2O1 5.34%, Oc1ccc(N=Nc2ccc3ccccc3c2)cc1 18.5%, Nc1ccc(N=Nc2ccccc2)c(N)n1 8.49%, Nc1ccc(N=Nc2ccccc2Cl)c(N)n1 10.4%, O=C(O)c1ccccc1N=Nc1ccc(O)cc1 13.8%, O=C(Nc1cccc(-c2ccccc2)c1)N1CCN(C(=O)Nc2cccc(-c3ccccc3)c2)CC1 14.5%, Cc1cc(NC(=O)c2ccc(C)o2)no1 2.09%, CCOC(=O)N1CCC(N2Cc3cccc(C(=O)Nc4ccc(N(CC)CC)cc4C)c3C2=O)CC1 -10.8%, COC(=O)CNC(=O)c1nn(-c2cccc(OC)c2)c(=O)c2ccccc12 7.12%, O=c1c(CN2CCN(c3cccc(Cl)c3)CC2)coc2c(Cl)cc(Cl)cc12 1.43%, CCOC(=O)C1CCN(Cc2coc3c(Cl)cc(Cl)cc3c2=O)CC1 14.9%, CCOC(=O)c1cnc2c(cnn2C)c1NCCC(O)C(F)(F)F (configuration not stated) 12.4%, COc1ccc(CCC(=O)NC2CCCc3ccccc32)cc1OC (configuration not stated) 5.44%, CCOc1ccc(NC(=O)c2cc3n(n2)C(C(F)(F)F)CC(c2ccco2)N3)cc1 (configuration not stated) 6.77%, COc1ccc(NC(=O)c2cc3n(n2)C(C(F)(F)F)CC(c2ccco2)N3)cc1 (configuration not stated) 14.5%, CCN(C[C@H]1N[C@@](Cc2ccccc2)(C(=O)OC)[C@H]2C(=O)N(Cc3ccccc3)C(=O)[C@@H]12)C(=O)COc1ccccc1 2.94%, Cc1cc2[nH]c3ccccc3c2c(C)n1 5.1%, Cc1cc2c([nH]c3ccccc32)c(C)n1 17.6%, O=C(NCc1ccncc1)Nc1ccc2c(c1)OCO2 14.7%, Cc1cc(NCc2ccncc2)ccc1Br 22.5%, O=C(NCc1ccncc1)C(=O)Nc1ccc2c(c1)OCO2 3.26%, Cc1ccc(CNc2ccc3c(c2)OCO3)cc1 10.4%
